Assay results taken from the supplement of paper PMC8975748.
Counter-ions that a name gives are not always drawn.

Each compound was assayed on Saccharomyces cerevisiae BY4741 SeMeCo community (assay: z-score of subpopulation abundance vs DMSO median, subpopulation auxotrophic for HLM; higher = larger share of this subpopulation than in DMSO controls). Details: 10 µM; 24 h; SM minimal medium; subpopulation (auxotrophy): HLM.
Method: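 Fluorescent four-plasmid SeMeCo (self-establishing metabolically cooperating S. cerevisiae BY4741 community; plasmids pH-mRuby2, pL-mWasabi, pU-eCFP, pM-TagRFP657) was grown 24 h in minimal SM medium with each Selleck FDA-approved drug at 10 µM in 384-well plates. Cells were fixed and imaged by high-content confocal microscopy. For each auxotrophic subpopulation (and the prototroph), a z-score gives the deviation from the DMSO vehicle-control population median.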

| Compound | z-score of subpopulation abundance |
| --- | --- |
| CCn1cc(C(=O)O)c(=O)c2cnc(N3CCNCC3)nc21 [Pipemidic acid] | -0.37 |
| CN(C)CCC[C@@]1(c2ccc(F)cc2)OCc2cc(C#N)ccc21 [Escitalopram Oxalate] | -0.63 |
| CN[C@@H]1[C@H](O[C@H]2[C@H](O[C@H]3[C@H](O)[C@@H](O)[C@H](N=C(N)N)[C@@H](O)[C@@H]3N=C(N)N)O[C@@H](C)[C@]2(O)C=O)O[C@@H](CO)[C@H](O)[C@H]1O [Streptomycin sulfate] | -0.57 |
| N[C@@H](C(=O)N[C@@H]1C(=O)N2C(C(=O)O)=C(Cl)CS[C@H]12)c1ccccc1 [Cefaclor] | 0.3 |
| Oc1c(Cl)cc(Cl)cc1Sc1cc(Cl)cc(Cl)c1O [Bithionol] | 4.37 |
| COc1ccc2cc3[n+](cc2c1OC)CCc1cc2c(cc1-3)OCO2 [Berberine Sulfate] | 0.13 |
| CC[C@@H]([C@H](C)O)n1ncn(-c2ccc(N3CCN(c4ccc(OC[C@@H]5CO[C@@](Cn6cncn6)(c6ccc(F)cc6F)C5)cc4)CC3)cc2)c1=O [Posaconazole] | 14.9 |
| NC1CCN(c2nc3c(cc2F)c(=O)c(C(=O)O)cn3-c2ccc(F)cc2F)C1 (stereo not given) [Tosufloxacin p-Toluenesulfonate Hydrate] | -0.56 |
| CC(=O)OCC1=C(C(=O)O)N2C(=O)C(NC(=O)CSC(=NC(C)C)NC(C)C)C2SC1 (stereo not given) [Cefathiamidine] | -1.16 |
| CC(=O)N1CCN(c2ccc(OCC3COC(Cn4ccnc4)(c4ccc(Cl)cc4Cl)O3)cc2)CC1 (stereo not given) [Ketoconazole] | -0.67 |
| CCCOc1ccc2[nH]c(NC(=O)OC)nc2c1 [Oxibendazole] | 0.16 |
| N[C@@H](CCC(=O)O)C(=O)O [(S)-Glutamic acid] | 0.07 |
| NC(=O)c1cnccn1 [Pyrazinamide] | -0.57 |
| N#Cc1ccc2[nH]cc(CCCCN3CCN(c4ccc5oc(C(N)=O)cc5c4)CC3)c2c1 [Vilazodone HCl] | -0.45 |
| CCN(Cc1ccncc1)C(=O)C(CO)c1ccccc1 (stereo not given) [Tropicamide] | -0.45 |
| c1cnc2cc3c(cc2n1)[C@@H]1CNC[C@H]3C1 [Varenicline Tartrate] | 0.76 |
| Nc1nnc(-c2cccc(Cl)c2Cl)c(N)n1 [Lamotrigine] | 0.44 |
| C=CCc1ccc(O)c(-c2ccc(O)c(CC=C)c2)c1 [Honokiol] | -0.37 |
| CC(C)[N+](C)(CCOC(=O)C1c2ccccc2Oc2ccccc21)C(C)C [Propantheline bromide] | -0.74 |
| CO/N=C(\C(=O)N[C@@H]1C(=O)N2C(C(=O)O)=C(CSc3nc(=O)c(O)nn3C)CS[C@H]12)c1csc(N)n1 [Ceftriaxone Sodium Trihydrate] | 0.5 |

| Compound | z-score of subpopulation abundance |
| --- | --- |
| C=CCN1CCCC1CNC(=O)c1cc2nn[nH]c2cc1OC (stereo not given) [Alizapride HCl] | -0.44 |
| NC[C@@H]1O[C@H](O[C@H]2[C@@H](O)[C@H](O[C@@H]3[C@@H](O)[C@H](N)C[C@H](N)[C@H]3O[C@H]3O[C@H](CO)[C@@H](O)[C@H](O)[C@H]3N)O[C@@H]2CO)[C@H](N)[C@@H](O)[C@@H]1O [Paromomycin Sulfate] | 0.02 |
| CN1CCc2cc3c(cc2C(=O)Cc2ccc4c(c2C1)OCO4)OCO3 [Protopine] | 0.14 |
| CCc1c(C)[nH]c2c1C(=O)C(CN1CCOCC1)CC2 (stereo not given) [Molindone hydrochloride] | -0.03 |
| Cc1onc(-c2c(Cl)cccc2Cl)c1C(=O)N[C@@H]1C(=O)N2[C@@H]1SC(C)(C)[C@@H]2C(=O)O [Dicloxacillin Sodium] | -0.56 |
| O=c1c(-c2ccc(O)cc2)coc2c([C@@H]3O[C@H](CO)[C@@H](O)[C@H](O)[C@H]3O)c(O)ccc12 [Puerarin] | 1.18 |
| CN1[C@@H](CC(=O)c2ccccc2)CCC[C@H]1C[C@H](O)c1ccccc1 [Lobeline hydrochloride] | -0.48 |
| CC1=C(C(=O)O)N2C(=O)[C@@H](NC(=O)[C@H](N)c3ccc(O)cc3)[C@H]2SC1 [Cefadroxil hydrate] | -0.45 |
| NCc1ccccc1CC(=O)N[C@@H]1C(=O)N2C(C(=O)O)=C(CSc3nnnn3CC(=O)O)CS[C@H]12 [Ceforanide] | 0.46 |
| NCCNc1ccc(NCCN)c2c1C(=O)c1ccncc1C2=O [Pixantrone Maleate] | -2.2 |
| CC(C)COCC(CN(Cc1ccccc1)c1ccccc1)N1CCCC1 (stereo not given) [Bepridil hydrochloride] | 2.56 |
| COC1C(O)CC(=O)OC(C)CC=CC=CC(OC2CCC(N(C)C)C(C)O2)C(C)CC(CC=O)C1OC1OC(C)C(OC2CC(C)(O)C(O)C(C)O2)C(N(C)C)C1O (stereo not given) [Spiramycin] | 0.43 |
| CC1(C)S[C@@H]2[C@H](NC(=O)C(c3ccccc3)S(=O)(=O)O)C(=O)N2[C@H]1C(=O)O (stereo not given in full) [Sulbenicillin Sodium] | 3.16 |
| CC/C(=C(\c1ccccc1)c1ccc(OCCN(C)C)cc1)c1ccccc1 [Tamoxifen] | 0.89 |
| NC[C@H]1O[C@H](O[C@H]2[C@H](O)[C@@H](O[C@H]3O[C@H](CO)[C@@H](O)[C@H](N)[C@H]3O)[C@H](N)C[C@@H]2N)[C@H](N)C[C@@H]1O [Tobramycin] | -1.18 |
| CC[C@H](C)C(=O)O[C@H]1C[C@H](O)C=C2C=C[C@H](C)[C@H](CC[C@@H](O)C[C@@H](O)CC(=O)O)[C@H]21 [Pravastatin sodium] | 0.62 |
| N#Cc1ccc2[nH]cc(CCCCN3CCN(c4ccc5oc(C(N)=O)cc5c4)CC3)c2c1 [Vilazodone] | 0.08 |
| CC(C)(C)C(=O)C(Oc1ccc(Cl)cc1)n1ccnc1 (stereo not given) [Climbazole] | 12.1 |
| C[n+]1ccccc1C=NO [Pralidoxime Iodide] | 0.32 |
| CCN(CC)CCOC(=O)c1ccc(N)cc1Cl [Chloroprocaine HCl] | -0.23 |
